This passage reports outcome and AC50 results from PubChem BioAssay (EPA / NIEHS).

Broadly, the AC50 is the concentration at which the activity in the assay is half-maximal.

Calls of active or inactive are those of the source. The calls were made as follows: active = hit-call score of the fitted dose curve at least 0.9, where 1 is the maximum; inactive = score below 0.9.

Sequence of Transcriptional activator Myb (Homo sapiens) (P10242 whole entry, looked up): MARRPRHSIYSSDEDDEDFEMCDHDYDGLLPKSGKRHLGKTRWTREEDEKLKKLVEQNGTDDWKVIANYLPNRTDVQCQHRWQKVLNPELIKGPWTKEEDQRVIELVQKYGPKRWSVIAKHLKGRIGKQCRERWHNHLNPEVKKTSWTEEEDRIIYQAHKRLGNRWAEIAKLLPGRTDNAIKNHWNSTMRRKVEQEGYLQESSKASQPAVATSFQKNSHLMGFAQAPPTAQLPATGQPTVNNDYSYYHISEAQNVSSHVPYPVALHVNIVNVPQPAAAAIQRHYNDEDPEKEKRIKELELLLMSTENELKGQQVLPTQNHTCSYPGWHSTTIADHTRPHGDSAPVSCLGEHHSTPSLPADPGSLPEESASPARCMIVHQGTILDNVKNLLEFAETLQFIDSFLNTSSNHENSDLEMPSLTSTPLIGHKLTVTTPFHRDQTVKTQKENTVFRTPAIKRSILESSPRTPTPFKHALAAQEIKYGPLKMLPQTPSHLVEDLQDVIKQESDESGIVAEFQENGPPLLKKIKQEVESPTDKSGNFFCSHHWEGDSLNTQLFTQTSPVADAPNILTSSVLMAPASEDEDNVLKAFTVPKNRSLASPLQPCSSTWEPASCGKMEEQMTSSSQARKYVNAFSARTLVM
Sequence of Nuclear respiratory factor 1 (Homo sapiens) (Q16656 whole entry, looked up): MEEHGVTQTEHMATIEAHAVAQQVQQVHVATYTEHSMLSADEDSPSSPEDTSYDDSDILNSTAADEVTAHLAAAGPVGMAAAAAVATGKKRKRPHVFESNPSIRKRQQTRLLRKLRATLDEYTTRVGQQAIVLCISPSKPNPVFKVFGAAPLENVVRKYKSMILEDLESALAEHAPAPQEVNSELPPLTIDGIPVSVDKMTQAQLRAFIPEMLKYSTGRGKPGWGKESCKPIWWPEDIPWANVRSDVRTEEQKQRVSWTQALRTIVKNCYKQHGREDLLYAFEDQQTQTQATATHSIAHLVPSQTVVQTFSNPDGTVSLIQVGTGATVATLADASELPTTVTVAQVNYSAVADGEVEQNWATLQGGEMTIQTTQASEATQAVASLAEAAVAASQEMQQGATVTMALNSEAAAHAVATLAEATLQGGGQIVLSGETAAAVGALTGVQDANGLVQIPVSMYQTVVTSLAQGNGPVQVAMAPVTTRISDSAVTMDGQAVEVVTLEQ

One test concerns the target Transcriptional activator Myb (Homo sapiens) (UniProt P10242). The test can be described thus: ATG_Myb_CIS: Attagene CIS-FACTORIAL HepG2 Assay for human Myeloblastosis (Myb) Proto-Oncogene Transcription Factor (AID 2282986). The settings on record: HepG2 Attagene CIS-FACTORIAL Myb reporter transcription; actives raise or lower the signal. The essentials: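 Using HepG2 liver cells bearing transiently transfected cis-promoter reporter constructs, the assay measures induction or loss of reporter mRNA after 24 hours of dosing. Detection used fluorescently labeled RT-PCR products separated by capillary electrophoresis.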
Regarding `CC/C=C\C#N`, the compound was called inactive.

Regarding `CCOC(=O)CC(C)C`, the result was inactive.

Regarding `CC/C=C\CCOC(C)OCC` (centres undefined), the call was inactive.

As for `O=C(C=Cc1ccccc1)OCCCc1ccccc1`, the result was inactive.

With `CC(=N[Si](C)(C)C)O[Si](C)(C)C`, the call was inactive.

As for `CN(C)CCC=C1c2ccccc2CCc2ccccc21`, the compound was called inactive.

As for `CCC=C(C)C=O`, the outcome was inactive.

For the compound `[Cu+]`, the outcome was inactive.

In the case of `c1coc(CNc2ncnc3nc[nH]c23)c1`, the compound was called inactive.

As to `S=c1[nH][nH]c(=S)s1`, the result was inactive.

Take `CCCOC(=O)CC`: the result was inactive.

For the compound `CC(C)(C)c1cccc(O)c1`, the outcome was inactive.

For `CCCc1ccc(O)cc1`, the compound was classed as inactive.

Regarding `COc1ccc(OC)cc1`, the outcome was inactive.

Consider `N=C1N=C(N)c2ccccc21`, for which the result was inactive.

For `CC(=O)CCC(=O)O`, the compound was classed as inactive.

Take `CCCCCC(=O)O[C@]1(C(C)=O)CC[C@H]2[C@@H]3CCC4=CC(=O)CC[C@]4(C)[C@H]3CC[C@@]21C`: the result was inactive.

In the case of `O=C1OC2(c3ccc(O)cc3Oc3cc(O)ccc32)c2ccccc21`, the compound was classed as inactive.

With `CC1=CC(O)CC(C)(C)C1` (centres undefined), the result was inactive.

With `CCCCCCOC(C)=O`, the result was inactive.

Regarding `OCCCO`, the compound was called inactive.

Take `CCCC[N+](C)(CCCC)CCCC`: the call was inactive.

Regarding `CCCCOC(=O)C(C)OC(=O)CCC` (centres undefined), the compound was classed as inactive.

Regarding `CC(=O)CC(=O)N(C)C`, the result was inactive.

`Nc1ccc(N)c([N+](=O)[O-])c1`: the compound was called inactive.

In the case of `OC[C@H]1O[C@@H](O[C@H]2[C@H](O)[C@@H](O)[C@H](O)O[C@@H]2CO)[C@H](O)[C@@H](O)[C@H]1O`, the compound was called inactive.

For `CC(C)(CO)CO`, the call was inactive.

Consider `C/C=C(\C)C(=O)OC/C=C(\C)CCC=C(C)C`, for which the call was inactive.

As to `NC(=O)c1cnccn1`, the result was inactive.

As to `CC/C=C\CCOC(=O)C(C)C`, the call was inactive.

For the compound `C[C@H](CCC(=O)O)[C@H]1CC[C@H]2[C@@H]3CC[C@@H]4C[C@H](O)CC[C@]4(C)[C@H]3CC[C@]12C`, the outcome was inactive.

As to `CCCCCCC(C)O` (centres undefined), the result was inactive.

Consider `O=C(OCc1ccccc1)c1ccccc1O`, for which the call was inactive.

Take `CC(=O)c1ccc(C)cc1`: the compound was called inactive.

As to `CC(C)N(c1ccccc1)C(C)C`, the result was inactive.

Another test addresses Nuclear respiratory factor 1 (Homo sapiens) (UniProt Q16656). The test can be described thus: ATG_NRF1_CIS: Attagene CIS-FACTORIAL HepG2 Assay for human Nuclear Respiratory Factor 1 (NRF1) Orphan Gene (AID 2282987). The settings on record: HepG2 NRF1 cis-element reporter, Attagene multiplex; actives raise or lower the signal. In outline:
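Reporter mRNA induction or loss in HepG2 cells after 24 h dosing; cis-regulated reporter constructs report endogenous transcription-factor activity. Quantified by RT-PCR/capillary electrophoresis fluorescence, DMSO-referenced.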
For `CC/C=C\C#N`, the outcome was inactive.

As to `CCOC(=O)CC(C)C`, the result was inactive.

In the case of `CC/C=C\CCOC(C)OCC` (centres undefined), the call was inactive.

On to `O=C(C=Cc1ccccc1)OCCCc1ccccc1`, for which the outcome was inactive.

In the case of `CC(=N[Si](C)(C)C)O[Si](C)(C)C`, the compound was called inactive.

For `CN(C)CCC=C1c2ccccc2CCc2ccccc21`, the outcome was inactive.

In the case of `CCC=C(C)C=O`, the compound was called inactive.

`[Cu+]`: the compound was called inactive.

Take `c1coc(CNc2ncnc3nc[nH]c23)c1`: the compound was classed as inactive.

Turning to `S=c1[nH][nH]c(=S)s1`, the outcome was inactive.

In the case of `CCCOC(=O)CC`, the compound was called inactive.

Take `CC(C)(C)c1cccc(O)c1`: the result was inactive.

In the case of `CCCc1ccc(O)cc1`, the call was inactive.

As to `COc1ccc(OC)cc1`, the compound was called inactive.

As for `N=C1N=C(N)c2ccccc21`, the outcome was inactive.

As to `CC(=O)CCC(=O)O`, the outcome was inactive.

With `CCCCCC(=O)O[C@]1(C(C)=O)CC[C@H]2[C@@H]3CCC4=CC(=O)CC[C@]4(C)[C@H]3CC[C@@]21C`, the AC50 is 8.32 µM (active).

In the case of `O=C1OC2(c3ccc(O)cc3Oc3cc(O)ccc32)c2ccccc21`, the outcome was inactive.

As for `CC1=CC(O)CC(C)(C)C1` (centres undefined), the outcome was inactive.

Turning to `CCCCCCOC(C)=O`, the result was inactive.

For the compound `OCCCO`, the compound was classed as inactive.

As for `CCCC[N+](C)(CCCC)CCCC`, the call was inactive.

`CCCCOC(=O)C(C)OC(=O)CCC` (centres undefined): the result was inactive.

For the compound `CC(=O)CC(=O)N(C)C`, the call was inactive.

With `OC[C@H]1O[C@@H](O[C@H]2[C@H](O)[C@@H](O)[C@H](O)O[C@@H]2CO)[C@H](O)[C@@H](O)[C@H]1O`, the result was inactive.

Consider `CC(C)(CO)CO`, for which the call was inactive.

Take `C/C=C(\C)C(=O)OC/C=C(\C)CCC=C(C)C`: the result was inactive.

Consider `NC(=O)c1cnccn1`, for which the result was inactive.

In the case of `CC/C=C\CCOC(=O)C(C)C`, the call was inactive.

Regarding `C[C@H](CCC(=O)O)[C@H]1CC[C@H]2[C@@H]3CC[C@@H]4C[C@H](O)CC[C@]4(C)[C@H]3CC[C@]12C`, the call was inactive.

`CCCCCCC(C)O` (centres undefined): the compound was called inactive.

In the case of `O=C(OCc1ccccc1)c1ccccc1O`, the result was inactive.

As for `CC(=O)c1ccc(C)cc1`, the compound was called inactive.

For `CC(C)N(c1ccccc1)C(C)C`, the result was inactive.

Tested on in the next test: not listed separately
Kind of test: ATG_NFI_CIS: Attagene CIS-FACTORIAL HepG2 Assay for human Nuclear Factor I (NFI) (AID 2282989). The settings on record: HepG2 cis-regulatory reporter, NFI response element transcription; actives raise or lower the signal. In outline:
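Transient MRTU transfection of HepG2 → 24 h chemical dosing → total RNA, oligo(dT) RT → PCR, 6-FAM primer extension, HpaI cut → capillary electrophoresis. Endpoint fitted bidirectionally relative to DMSO.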
Regarding `CC/C=C\C#N`, the compound was classed as inactive.

Consider `CCOC(=O)CC(C)C`, for which the outcome was inactive.

Consider `CC/C=C\CCOC(C)OCC` (centres undefined), for which the compound was classed as inactive.

For the compound `O=C(C=Cc1ccccc1)OCCCc1ccccc1`, the result was inactive.

Consider `CC(=N[Si](C)(C)C)O[Si](C)(C)C`, for which the compound was classed as inactive.

`CN(C)CCC=C1c2ccccc2CCc2ccccc21`: the compound was called inactive.

On to `CCC=C(C)C=O`, for which the result was inactive.

As to `[Cu+]`, the result was inactive.

`c1coc(CNc2ncnc3nc[nH]c23)c1`: the compound was classed as inactive.

Regarding `CCCOC(=O)CC`, the compound was classed as inactive.

As for `CCCc1ccc(O)cc1`, the compound was called inactive.

For the compound `COc1ccc(OC)cc1`, the compound was classed as inactive.

With `CC(=O)CCC(=O)O`, the call was inactive.

For `CCCCCC(=O)O[C@]1(C(C)=O)CC[C@H]2[C@@H]3CCC4=CC(=O)CC[C@]4(C)[C@H]3CC[C@@]21C`, the outcome was inactive.

As for `O=C1OC2(c3ccc(O)cc3Oc3cc(O)ccc32)c2ccccc21`, the outcome was inactive.

As for `CC1=CC(O)CC(C)(C)C1` (centres undefined), the compound was classed as inactive.

As to `CCCCCCOC(C)=O`, the compound was called inactive.

Take `OCCCO`: the compound was classed as inactive.

As for `CCCCOC(=O)C(C)OC(=O)CCC` (centres undefined), the compound was classed as inactive.

Consider `CC(=O)CC(=O)N(C)C`, for which the call was inactive.

Turning to `OC[C@H]1O[C@@H](O[C@H]2[C@H](O)[C@@H](O)[C@H](O)O[C@@H]2CO)[C@H](O)[C@@H](O)[C@H]1O`, the compound was classed as inactive.

As to `CC(C)(CO)CO`, the compound was called inactive.

Regarding `C/C=C(\C)C(=O)OC/C=C(\C)CCC=C(C)C`, the result was inactive.

In the case of `NC(=O)c1cnccn1`, the compound was classed as inactive.

With `CC/C=C\CCOC(=O)C(C)C`, the compound was classed as inactive.

As to `C[C@H](CCC(=O)O)[C@H]1CC[C@H]2[C@@H]3CC[C@@H]4C[C@H](O)CC[C@]4(C)[C@H]3CC[C@]12C`, the AC50 was 100 µM (active).

`CCCCCCC(C)O` (centres undefined): the compound was classed as inactive.

In the case of `O=C(OCc1ccccc1)c1ccccc1O`, the AC50 was 178 µM (active).

On to `CC(=O)c1ccc(C)cc1`, for which the result was inactive.

With `CC(C)N(c1ccccc1)C(C)C`, the result was inactive.
